Screening results (PubChem)
Marburg entry inh = qHTS for inhibitors of binding or entry into cells for Marburg Virus; AID 540276, 2011; 300,000 tested, 1.8% active; Potency, µM (top dose mostly 37.8 µM), for inactives: at the highest dose activity change, negative = inhibition, most hits filed as inhibitors; Marburg virus pseudotyped entry inhibition, cell reporter; calls by dose curve; tested in HEK293 cells; also: potency is read from the fitted curve at half-maximal effect; % is scaled to controls: 0 for no effect and ±100 for the full control effect
Shiga toxin inh = A qHTS for Small Molecule Inhibitors of Shiga Toxin. inhibition, % at 38.7 µM. 290,000 tested, 9.2% active. Vero cells, Shiga toxin protein synthesis inhibition reporter. AID 2315, 2010; in the data active = inhibition mostly above about 28%, no sharp cut-off; inactive = mostly below about 43%; also: 0% is about no effect
Cycloheximide cs = Cycloheximide Counterscreen for Small Molecule Inhibitors of Shiga Toxin. cell reporter, cycloheximide protein synthesis inhibition counterscreen. max response, %. 300,000 tested, 12% active; in the data active = max response mostly above about 13%, no sharp cut-off; inactive = mostly below about 14%; also: read at 38.3 µM for the half of the compounds with a filed dose; 0% is about no effect
HCV inhibitor = qHTS Assay for Inhibitors of Hepatitis C Virus (HCV). Huh7.5.1 HCVcc-Cre infection, luciferase reporter, 44 h. Potency, µM (series often up to 41.8 µM), without a hit: top-dose activity change, negative = inhibition, actives largely listed as inhibitors. 340,000 tested, 3.4% active. AID 651820, 2012; active = well fitted inhibition curve with a large enough effect; inconclusive = small, poorly fitted or top-dose-only effect, or another doubt; inactive = no such curve, though single readings can be large or run the other way; also: potency is read from the fitted curve at half-maximal effect; % is scaled to controls: 0 for no effect and ±100 for the full control effect
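Infectious HCVcc-Cre (~0.5 moi) was added to cells just after compound, with cells seeded 4 h earlier at 1,000 per well. Luciferase activity after 44 h culture reported infection; substrate was incubated 15 min at room temperature before reading.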
Lassa entry inh = qHTS for Inhibitors of binding or entry into cells for Lassa Virus; Lassa virus pseudotype entry inhibition, cell reporter; Potency, µM (doses to about 37.9 µM), for inactives: top-dose activity change, negative = inhibition, hits mostly inhibitors; 300,000 tested, 1.2% active; AID 540256, 2011; calls by dose curve; tested in HEK293 cells; also: potency is read from the fitted curve at half-maximal effect; % is scaled to controls: 0 for no effect and ±100 for the full control effect; nearly all actives have a fitted effect of over 50% in size
FMDV antiviral = High Throughput Screening for Foot and Mouth Disease Virus Antivirals; Potency, µM (highest dose often 57.9 µM), for inactives: top-dose activity change, negative = inhibition, most hits filed as inhibitors; 410,000 tested, 1.2% active; FMDV antiviral cell-based qHTS; AID 1159524, 2015; calls by dose curve; tested in HEK293T cells; also: read-out not given here; potency is read from the fitted curve at half-maximal effect; % is scaled to controls: 0 for no effect and ±100 for the full control effect; nearly all actives have a fitted effect of over 45% in size
Starred values were filed as active, the others as inactive; ? = inconclusive; . = not tested or not shown; + = active, no number; ! = not confirmed by another sample; [ ] = dose if it differs, or a comment. Compounds with a hit are over-represented: about 13% of the library has one in this group of screens.

SMILES | Marburg entry inh | Shiga toxin inh | Cycloheximide cs | HCV inhibitor | Lassa entry inh | FMDV antiviral
CCOc1ccc(CCNC(=O)COC(=O)c2ccc(S(=O)(=O)N3CCCC3)cc2)cc1OCC | 6%[46.1 µM] | . | . | ? | 2% | 4%
COc1cccc(OCCNc2cc(N3CCOCC3)ccc2[N+](=O)[O-])c1 | 10% | 22 | 44* | 14µM* | 23% | -1%
Cc1noc(NS(=O)(=O)c2ccc(N/C=C/C(=O)c3ccc4c(c3)OCO4)cc2)c1C | ? | 120* | 59* | 15% | 12% | 18%
O=C(NCc1ccco1)c1cnn2cccnc12 | 0%[46.1 µM] | -6 | -2 | 5% | 8%[46.1 µM] | -1%
O=C(CSc1nnc(-c2ccccc2)o1)c1nnc(-c2ccccc2)o1 | 0% | -4 | -3 | -25% | 13% | -10%
Cc1nc2cc3nc(C(F)(F)F)[nH]c3cc2[nH]1 | ? | -4 | -1 | 6% | -1% | -4%
COC(=O)c1cc(=O)n(CCc2ccccc2F)c(=Nc2ccc(F)c(Cl)c2)s1 | -6% | -7 | -8 | 7.9µM* | . | 16µM*
NC(=O)C1=C[C@H](c2ccc(Br)cc2)C[C@H](OCc2ccc(CO)cc2)O1 | . | 56* | 25* | -9% | . | 35%
Oc1oc(-c2ccco2)nc1C=Nc1cccc(Cl)c1 | -3% | 48 | 27 | ? | 4% | -2%
Cc1ccc(C)c(NC(=O)c2ccccn2)c1 | 8% | 47* | 32* | ? | 22% | 57%
COC(=O)c1ccccc1NC(=S)NC(=O)C1CCCCC1 | 9% | 11 | -2 | 17% | -10% | 0%
O=C(Cn1c(C(=O)NCc2ccco2)cc2sccc21)c1ccccc1 | 4% | -3 | 24* | -3% | . | -19%
O=C(CSc1nc2ccccc2o1)NCC(=O)c1ccccc1 | 4% | 11 | 15 | 1% | 6% | 0%
O=C(CNC(=O)c1cccs1)c1ccc(Br)cc1 | -29%[46.1 µM] | 109* | 39* | -19% | ? | 4%
c1ccc(CCNc2nc(-c3cccnc3)cs2)cc1 | 10% | 40* | 62* | -3% | -21% | .
O=C(Oc1ccccc1)c1cccc(COC(=O)c2cnccn2)c1 | -2% | + | 36* | 8% | 10% | 33%
CCCC(=O)Nc1ccc(-c2cn3cccnc3n2)cc1 | 13%[46.1 µM] | 39* | 31* | 5% | -9% | 38%
Cc1ccc(NC(=O)/C=C/c2ccc(Cl)cc2)c(Br)c1 | . | . | . | . | 1%[46.1 µM] | 3%
COc1cccc(-c2sc3ccc(OC)cc3c2-c2ccc(C(N)=O)cc2)c1 | . | . | . | 2.5µM* | . | -25%
Cc1cccc(N2CCN(C(=O)Cn3c(=O)c4cccn4c4ccc(F)cc43)CC2)c1C | . | . | . | . | ? | -5%
CCC(=O)Nc1cccc(C2=NN(c3ccccc3)C(c3ccc(OC)cc3)C2)c1 (configuration not stated) | . | -15 | 2 | ? | . | -11%
C=CCOc1ccc(CNc2ccc3[nH]c(=O)[nH]c3c2)cc1OC | 17%[46.1 µM] | 16 | 5 | -14% | ? | -4%
O=C(c1ccc2oc(CCCc3ccccc3)nc2c1)N1CCCCC1CO (configuration not stated) | 11% | 55* | 38* | 0% | 12% | 16%
CSc1cccc(NC(=O)CCC(=O)O)c1 | 2% | 12 | 7 | 8% | ? | 3%
COc1ccc2sc(-c3ccccc3OC)c(-c3ccc(SC)cc3)c2c1 | . | . | . | . | . | -1%
SMILES | Marburg entry inh | Shiga toxin inh | Cycloheximide cs | HCV inhibitor | Lassa entry inh | FMDV antiviral
Cc1cccc(NC(=S)N=Nc2c(O)n(C)c3ccc(S(=O)(=O)N4CCOCC4)cc23)c1 | ? | -7 | 0 | 1.6µM*! | ? | -16%
N=c1c(S(=O)(=O)c2ccccc2)cc2c(=O)n3ccccc3nc2n1CCCN1CCOCC1 | ? | -2 | -3 | -26% | -13%[46.1 µM] | 9%
Cc1ncc(NS(=O)(=O)c2ccc(N)cc2)nc1C | 1% | . | . | -3% | 8% | 19%
Cc1ccc(Cl)cc1NC(=O)COc1ccccc1 | . | 30 | 16* | -12% | . | 38%
CCOC(=O)c1sc2ccccc2c1OC(=O)c1ccc(C)cc1 | -26% | -5 | 5 | 14% | 4.5µM* | 15%
C=CCOc1c(Cl)cc(C2NC(=O)NC(C)=C2C(=O)OC)cc1Cl (configuration not stated) | -9% | -6 | -4 | 11µM* | -26% | .
O=C(Cn1ncc2c3ccccc3n(Cc3ccc(Cl)cc3)c2c1=O)N1CCCCCC1 | 13%[46.1 µM] | . | . | . | ? | -17%
O=C(NCCCn1ccnc1)/C(=C/c1cccnc1)NC(=O)c1ccco1 | . | -10 | -3 | -8% | . | -3%
CCOC(=O)N/N=C(\C)c1cccs1 | ? | 96* | 35* | 16% | 15% | 48%
COc1nc(-c2ccccc2)nnc1-c1ccccc1 | ? | 85* | 41* | -9% | ? | 34%
CCN(CC)C(=S)SCC(=O)c1ccccc1 | ? | 68* | 62* | -12% | ? | 5%
Cc1c(Br)c([N+](=O)[O-])nn1CC(=O)N1CCc2ccccc21 | -2%[46.1 µM] | -13 | -4 | 41% | -2% | 14%
O=[N+]([O-])c1cc([N+](=O)[O-])c(N2CCOCC2)cc1NCc1ccccc1 | -9% | -13 | 13 | ? | -5% | -27%
COc1cc2ccc(=O)oc2c(O)c1OCC=C(C)C | 11% | 85* | 11 | -22% | 22% | .
CC(C)CN1CCN(CCCOC(=O)Nc2cccc3ccccc23)CC1C (configuration not stated) | ? | . | . | -21% | -4%[46.1 µM] | -3%
O=C(N/N=C/c1c[nH]c2ccccc12)c1ccccc1Cl | 13% | 55 | 26* | ? | 13% | 37%
O=[N+]([O-])c1ccc(N=NNc2ccccc2)cc1 | 24% | 185* | 64* | -2% | 17% | 30%
CCCC(=O)Nc1cc(C)c(NC(=O)c2cccs2)cn1 | 4%[46.1 µM] | -9 | 14 | 4% | 9% | 32%
CCN1CCN(C(=O)/C=C/c2cccc(Cl)c2)CC1 | . | 23 | 15* | 4% | . | 7%
CCCC(c1nnnn1C1CCCC1)N1CCN(c2ccccc2F)CC1 (configuration not stated) | -18% | -3 | -3 | ? | ? | -29%
CC(C)NC(=O)C1Cc2c(-c3ccccc3Oc3ccccc3)ccnc2O1 (configuration not stated) | . | . | . | . | . | -13%
CC(C)C(=O)Nc1sc2c(c1C#N)CCCCC2 | 10% | 62* | 24* | ? | -1% | 27%
CC1=NN(c2ccccc2)C(=O)/C1=C\c1sccc1C | 0%[14.2 µM] | -4 | 11 | 5% | -23% | 4%
